Inconclusive results are not listed. Entries that show only a call come without a potency. Unmarked numbers belong to inactive results. The source made the active and inactive calls. Unless noted, the call rests on the fitted dose curve; in most records, active means well fitted curve in the direction sought with a large enough effect in the repeat runs; inconclusive means weak or mixed curves; inactive means no such curve, though single readings can be large; an effect the other way counts as inactive or inconclusive.
What was measured:
[1] = qHTS assay to identify small molecule antagonists of the retinoid acid receptor (RAR) signaling pathway - cell viability counter screen (AID 1159551); further: nearly all actives have a fitted effect of over 35% in size; further: potency means the concentration at half of the fitted maximal effect
Summary of the method: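 Cells (C3RL4) are plated, incubated overnight, dosed with compound in DMSO, then given retinol at 1 uM final. After 6 h at 37 C, CellTiter-Glo is added and luminescence read following 30 min at room temperature.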

[2] = qHTS assay to identify small molecule agonists of the estrogen related receptor signaling pathway with the pleiotropic PPARgamma coactivator (PGC) (AID 1224823)
Summary of the method: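 Luminescence readout (One-Glo, 30 min RT) from PGC/ERR cell line treated 18 h at 37 C with pin-tool-delivered DMSO compound solutions; cells plated 6 h before dosing. Quantitative HTS format.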

[3] = qHTS assay to identify small molecule antagonists of the estrogen related receptor (ERR) signaling pathway from Tox21 library - cell viability counter screen (AID 1224834); further: nearly all actives have a fitted effect of over 30% in size; further: potency means the concentration at half of the fitted maximal effect
Summary of the method: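 ERR cells, 2,000/well; 6 h settle at 37 C/5% CO2; pin-tool compound transfer in DMSO; 17.5 h at 37 C; CellTiter-Fluor, 30 min; fluorescence intensity.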

[4] = target: Luciferin 4-monooxygenase (Photinus pyralis) (UniProt P08659); test: qHTS assay to identify small molecule inhibitors of firefly luciferase (AID 1224835); further: series mostly up to about 120 µM; nearly all actives have a fitted effect of over 25% in size
Sequence of Luciferin 4-monooxygenase (Photinus pyralis) (P08659 whole entry, looked up): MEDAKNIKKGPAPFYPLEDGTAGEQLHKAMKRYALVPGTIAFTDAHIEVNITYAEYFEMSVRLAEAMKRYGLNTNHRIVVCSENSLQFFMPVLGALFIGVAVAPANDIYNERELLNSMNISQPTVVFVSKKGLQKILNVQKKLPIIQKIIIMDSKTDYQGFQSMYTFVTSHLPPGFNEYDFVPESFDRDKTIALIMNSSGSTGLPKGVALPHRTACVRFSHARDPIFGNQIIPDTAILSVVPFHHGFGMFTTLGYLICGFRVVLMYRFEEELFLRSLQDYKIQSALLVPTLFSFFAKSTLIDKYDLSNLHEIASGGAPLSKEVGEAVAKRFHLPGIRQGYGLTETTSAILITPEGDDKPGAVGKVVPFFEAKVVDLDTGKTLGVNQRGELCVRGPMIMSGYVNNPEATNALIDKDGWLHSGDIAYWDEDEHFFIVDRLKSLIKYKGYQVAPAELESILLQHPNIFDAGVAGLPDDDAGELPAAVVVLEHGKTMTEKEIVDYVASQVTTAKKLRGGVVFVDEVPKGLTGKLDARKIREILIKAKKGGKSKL
Summary of the method: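 Inhibition of purified Photinus luciferase is measured by luminescence. Substrate levels (D-luciferin, ATP) sit at their KM values. Each compound is tested in a concentration series.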

[5] = qHTS RealTime-Glo MT Cell Viability Assay in HEK293 cells - 32 hour (AID 1224868); further: nearly all actives have a fitted effect of over 50% in size; further: potency means the concentration at half of the fitted maximal effect; on activity change, negative = cytotoxic: top concentration of the series differs between compounds
Summary of the method: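 HEK293 cells seeded with NanoLuc/prosubstrate reagent, rested 5 h at 37 C, then dosed and kept at 37 C up to 40 h. Nonlytic real-time luminescence from viable cells read at 0, 8, 16, 24, 32 and 40 h.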

[6] = A CellTox Green Cytotoxicity Assay to monitor cytotoxicity in HepG2 cells - 24 hour (AID 1224878); further: nearly all actives have a fitted effect of over 45% in size; further: potency means the concentration at half of the fitted maximal effect
Summary of the method: (§1)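 Cells and non-lytic dye reagent are dispensed together (600 HepG2 cells/well) and incubated 5 h before DMSO compound transfer. Kinetic fluorescence is then recorded in the same wells during 40 h at 37 C.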

[7] = A CellTox Green Cytotoxicity Assay to monitor cytotoxicity in HepG2 cells - 40 hour (AID 1224879); further: nearly all actives have a fitted effect of over 40% in size; further: potency means the concentration at half of the fitted maximal effect
Summary of the method: as §1

[8] = A CellTox Green Cytotoxicity Assay to monitor cytotoxicity in HepG2 cells - 32 hour (AID 1224883); further: nearly all actives have a fitted effect of over 50% in size; further: potency means the concentration at half of the fitted maximal effect
Summary of the method: as §1

[9] = A CellTox Green Cytotoxicity Assay to monitor cytotoxicity in HEK293 cells - 8 hour (AID 1224884); further: nearly all actives have a fitted effect of over 35% in size
Summary of the method: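 Cells (HEK293, 600/well) and dye reagent are dispensed together. After 5 h at 37 C, 23 nL compound is pinned in. Plates stay at 37 C for 40 h with fluorescence read at 0h, 8h, 16h, 24h, 32h and 40h.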

[10] = qHTS assay to identify small molecule antagonists of the sonic hedgehog signaling (Shh) pathway - cell viability counter screen (AID 1259367); further: nearly all actives have a fitted effect of over 55% in size; further: potency means the concentration at half of the fitted maximal effect
Summary of the method: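 CellTiter-Fluor signal in conditioned medium-stimulated 3T3 Gli1-Luc cells, 23 hr compound exposure, 37C.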

[11] = target: Nuclear receptor subfamily 1 group I member 2 (Homo sapiens) (UniProt O75469); test: Human pregnane X receptor (PXR) small molecule agonists, qHTS assay (AID 1346982); further: nearly all actives have a fitted effect of over 35% in size; further: potency means the concentration at half of the fitted maximal effect
Sequence of Nuclear receptor subfamily 1 group I member 2 (Homo sapiens) (O75469 whole entry, looked up): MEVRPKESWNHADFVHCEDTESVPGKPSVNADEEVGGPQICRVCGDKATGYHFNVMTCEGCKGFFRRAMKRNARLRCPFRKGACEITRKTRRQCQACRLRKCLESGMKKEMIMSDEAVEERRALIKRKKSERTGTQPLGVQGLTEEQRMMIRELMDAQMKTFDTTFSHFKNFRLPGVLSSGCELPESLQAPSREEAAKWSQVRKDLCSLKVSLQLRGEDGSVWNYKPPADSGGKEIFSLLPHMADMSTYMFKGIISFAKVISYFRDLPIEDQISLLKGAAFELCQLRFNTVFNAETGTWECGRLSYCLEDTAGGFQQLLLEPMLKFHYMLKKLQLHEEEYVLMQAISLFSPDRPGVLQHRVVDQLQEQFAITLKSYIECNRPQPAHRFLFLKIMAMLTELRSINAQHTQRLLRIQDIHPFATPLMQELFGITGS
Summary of the method: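 Cells: HepG2 stably carrying PXR-Luc. Medium held 5% charcoal-stripped FBS. Compounds in DMSO added after 5 hr plating, incubated 24 hr, then luminescence quantified with ONE-Glo.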

[12] = target: Cytochrome P450 2C9 (Homo sapiens) (UniProt P11712); test: Cytochrome P450 Family 2 Subfamily C Member 9 (CYP2C9) small molecule antagonists: luciferase reporter qHTS assay (AID 1671198); further: nearly all actives have a fitted effect of over 50% in size; further: potency means the concentration at half of the fitted maximal effect
Sequence of Cytochrome P450 2C9 (Homo sapiens) (P11712 whole entry, looked up): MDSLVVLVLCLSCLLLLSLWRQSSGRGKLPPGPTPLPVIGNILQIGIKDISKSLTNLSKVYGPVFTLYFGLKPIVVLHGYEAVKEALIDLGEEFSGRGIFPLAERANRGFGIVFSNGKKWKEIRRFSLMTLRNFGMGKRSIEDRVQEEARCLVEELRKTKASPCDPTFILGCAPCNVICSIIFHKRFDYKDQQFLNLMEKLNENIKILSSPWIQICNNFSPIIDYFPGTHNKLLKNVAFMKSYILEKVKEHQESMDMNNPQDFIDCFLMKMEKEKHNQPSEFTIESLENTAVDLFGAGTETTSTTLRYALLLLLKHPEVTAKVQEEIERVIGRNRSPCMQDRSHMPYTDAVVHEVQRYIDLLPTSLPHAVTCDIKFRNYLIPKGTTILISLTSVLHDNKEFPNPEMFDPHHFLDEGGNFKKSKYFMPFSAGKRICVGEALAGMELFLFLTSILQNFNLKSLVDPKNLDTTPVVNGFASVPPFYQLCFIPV
Summary of the method: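 Enzyme-substrate mix preincubated with compound 10 min at room temperature; reaction started with NADPH regeneration solution, 1 h 37C. Luminescent luciferin product read after 20 min detection reagent.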

[13] = qHTS assay to identify small molecule agonists of the constitutive androstane receptor (CAR) signaling pathway - cell viability counter screen (AID 1224836); further: nearly all actives have a fitted effect of over 45% in size; further: potency means the concentration at half of the fitted maximal effect; on viability change, negative = cytotoxic: series mostly up to about 92 µM
Summary of the method: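 Cell viability multiplexed with the CAR agonist screen: CellTiter-Fluor fluorescence after 23 hr at 37 C. HepG2-CYP2B6-hCAR cells got compounds at 15 concentrations with PK11195 at 0.75 uM final.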

[14] = qHTS assay to identify small molecule antagonists of the constitutive androstane receptor (CAR) signaling pathway - cell viability counter screen (AID 1224837); further: nearly all actives have a fitted effect of over 45% in size; further: potency means the concentration at half of the fitted maximal effect; on activity change, negative = cytotoxicity: series mostly up to about 92 µM
Summary of the method: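 Viability was measured with CellTiter-Fluor in a HepG2 line carrying stably transfected hCAR and a CYP2B6-2.2kb construct. Cells were exposed for 23 hr at 37 C to 15 compound concentrations with 50 nM CITCO as agonist.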

[15] = qHTS assay to identify small molecule agonists of the TGF-beta/Smad signaling pathway - cell viability counter screen (AID 1346829); further: top concentration of the series differs between compounds; nearly all actives have a fitted effect of over 45% in size
Summary of the method: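 SBE-bla HEK 293T cells plated overnight, compound exposure 5 hr at 37 C. Viability read in the same wells by CellTiter-Glo luminescence after 30 min at room temperature, following the beta-lactamase read.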

[16] = qHTS assay to identify small molecule agonists of the AP-1 signaling pathway - cell viability counter screen (AID 1159525; calls by dose curve; further: nearly all actives have a fitted effect of over 55% in size; further: potency means the concentration at half of the fitted maximal effect)
Summary of the method: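 Intracellular ATP by Cell Titer Glo luminescence (30 min, RT) in the same ME-180 AP-1-bla wells after the 5 h compound exposure at 37 °C. Normalised to tetra n-octyl ammonium bromide and DMSO controls.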

[17] = qHTS RealTime-Glo MT Cell Viability Assay in HepG2 cells - 24 hour (AID 1224867); further: nearly all actives have a fitted effect of over 50% in size; further: potency means the concentration at half of the fitted maximal effect
Summary of the method: (§2)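 HepG2 cells (600/well) were dispensed with RealTime-Glo reagents, incubated 5 h at 37 °C, then treated with compounds in DMSO for up to 40 h. Nonlytic NanoLuc luminescence reflecting viable cells was read at each stated time point.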

[18] = qHTS RealTime-Glo MT Cell Viability Assay in HepG2 cells - 32 hour (AID 1224877); further: nearly all actives have a fitted effect of over 55% in size; further: potency means the concentration at half of the fitted maximal effect
Summary of the method: as §2

[19] = qHTS RealTime-Glo MT Cell Viability Assay in HepG2 cells - 16 hour (AID 1224885); further: nearly all actives have a fitted effect of over 50% in size; further: potency means the concentration at half of the fitted maximal effect
Summary of the method: as §2

[20] = target: Retinoic acid receptor RXR-alpha (Homo sapiens) (UniProt P19793); test: qHTS assay to identify small molecule agonists of the RXR signaling pathway (AID 1159527; calls by dose curve; further: nearly all actives have a fitted effect of over 35% in size)
Sequence of Retinoic acid receptor RXR-alpha (Homo sapiens) (P19793 whole entry, looked up): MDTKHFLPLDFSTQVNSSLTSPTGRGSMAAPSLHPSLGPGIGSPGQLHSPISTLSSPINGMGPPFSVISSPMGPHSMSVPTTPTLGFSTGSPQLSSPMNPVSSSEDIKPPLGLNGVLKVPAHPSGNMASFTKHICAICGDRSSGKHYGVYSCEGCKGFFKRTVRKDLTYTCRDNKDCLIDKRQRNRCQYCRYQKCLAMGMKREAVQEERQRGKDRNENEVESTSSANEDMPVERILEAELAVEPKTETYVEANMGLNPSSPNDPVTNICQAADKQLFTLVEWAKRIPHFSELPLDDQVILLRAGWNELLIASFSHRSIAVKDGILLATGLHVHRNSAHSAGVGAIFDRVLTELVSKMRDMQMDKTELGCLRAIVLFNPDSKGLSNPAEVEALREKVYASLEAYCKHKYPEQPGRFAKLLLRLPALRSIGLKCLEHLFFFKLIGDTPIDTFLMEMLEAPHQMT
Summary of the method: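 Agonist-mode beta-lactamase reporter assay: HEK 293T RXR-alpha-UAS-bla cells treated 16 hr at 37 C with compounds, 9-cis retinoic acid as positive control. LiveBLAzer FRET substrate, 405 nm excitation, 460/530 nm emission.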

Compound: CO/C=C(/C(=O)OC)c1ccccc1Oc1cc(Oc2ccccc2C#N)ncn1
- Potency [1]: 32.7 µM (active)
- Potency [2]: inactive
- Potency [3]: 20.6 µM (active)
- Potency [4]: inactive
- Potency [5]: 23.3 µM (active)
- Potency [6]: inactive
- Potency [7]: inactive
- Potency [8]: inactive
- Potency [9]: inactive
- Potency [10]: 58.1 µM (active)
- Potency [11]: 0.686 µM (active)
- Potency [12]: 7.45 µM (active)

Compound: COc1ccc(C(c2ccc(OC)cc2)C(Cl)(Cl)Cl)cc1
- Potency [1]: inactive
- Potency [2]: inactive
- Potency [3]: inactive
- Potency [13]: inactive
- Potency [14]: inactive
- Potency [5]: 48.7 µM (active)
- Potency [6]: inactive
- Potency [7]: inactive
- Potency [8]: inactive
- outcome [15]: inactive
- Potency [11]: 17.1 µM (active)
- Potency [12]: 1.82 µM (active)

Compound: Oc1c(I)cc(I)cc1I
- Potency [16]: inactive
- Potency [3]: inactive
- Potency [4]: inactive
- Potency [13]: inactive
- Potency [14]: inactive
- Potency [17]: inactive
- Potency [5]: inactive
- Potency [18]: inactive
- Potency [6]: inactive
- Potency [7]: inactive
- Potency [8]: inactive
- Potency [9]: inactive
- Potency [19]: inactive
- Potency [10]: inactive
- outcome [15]: inactive
- Potency [12]: 56.4 µM (active)

Compound: O=C(c1ccccc1)C(Cl)Cl
- Potency [16]: inactive
- Potency [3]: 61.1 µM (active)
- Potency [4]: inactive
- Potency [13]: 61.1 µM (active)
- Potency [14]: 54.5 µM (active)
- Potency [5]: 38.9 µM (active)
- Potency [18]: inactive
- Potency [6]: inactive
- Potency [8]: inactive
- Potency [9]: inactive
- outcome [15]: inactive

Compound: Brc1c2ccccc2c(Br)c2ccccc12
- activation [20]: 1.52% [at 6.98 µM]

Compound: Cc1ccc2nc3sc(=O)sc3nc2c1
- activity change, negative = cytotoxicity [1]: 1.22% [at 19 µM]
- viability change, negative = cytotoxic [3]: -9.38% [at 19 µM]
- viability change, negative = cytotoxic [13]: 1.63% [at 19 µM]
- activity change, negative = cytotoxicity [14]: 11.8% [at 19 µM]
- activity change, negative = cytotoxicity [17]: -4.88% [at 15.8 µM]
- activity change, negative = cytotoxic [5]: 8.73% [at 15.8 µM]
- activity change, negative = cytotoxic [18]: -8.61% [at 15.8 µM]
- cytotoxicity [6]: -2.5% [at 15.8 µM]
- cytotoxicity increase [7]: -2.41% [at 15.8 µM]
- cytotoxicity increase [8]: -5.02% [at 15.8 µM]
- cytotoxicity increase [9]: 4.71% [at 15.8 µM]
- activity change, negative = cytotoxic [19]: 0.198% [at 15.8 µM]
- activity change, negative = cytotoxicity [15]: 17% [at 15.8 µM]
- activation [11]: 20.6% [at 19 µM]

Compound: CC(c1ccccc1)(c1ccc(O)cc1)c1ccc(O)cc1
- Potency [16]: 49 µM (active)
- Potency [3]: 61.1 µM (active)
- Potency [4]: inactive
- Potency [13]: inactive
- Potency [14]: inactive
- Potency [17]: inactive
- Potency [5]: 43.6 µM (active)
- Potency [18]: inactive
- Potency [6]: 43.6 µM (active)
- Potency [7]: 38.9 µM (active)
- Potency [8]: 43.6 µM (active)
- Potency [9]: inactive
- Potency [19]: inactive
- outcome [15]: inactive
- Potency [11]: 17.2 µM (active)
- Potency [12]: 8.94 µM (active)

Compound: c1ccc2c(c1)Sc1ccccc1N2CC1CN2CCC1CC2 (centres undefined)
- Potency [16]: inactive
- Potency [1]: inactive
- Potency [3]: 29.8 µM (active)
- Potency [4]: inactive
- Potency [13]: 29.8 µM (active)
- Potency [17]: 21.3 µM (active)
- Potency [18]: 23.9 µM (active)
- Potency [6]: 23.9 µM (active)
- Potency [7]: 19 µM (active)
- Potency [8]: 21.3 µM (active)
- Potency [19]: 23.9 µM (active)
- Potency [10]: 11.9 µM (active)
- outcome [15]: inactive
- Potency [12]: inactive

Compound: COc1cc(OC)c(OC)cc1C=O
- Potency [16]: inactive
- Potency [1]: inactive
- Potency [2]: inactive
- Potency [3]: inactive
- Potency [4]: inactive
- Potency [13]: inactive
- Potency [14]: inactive
- Potency [17]: inactive
- Potency [5]: inactive
- Potency [18]: inactive
- Potency [6]: inactive
- Potency [7]: inactive
- Potency [8]: inactive
- Potency [9]: inactive
- Potency [19]: inactive
- Potency [10]: 47.1 µM (active)
- outcome [15]: inactive
- Potency [11]: inactive

From PubChem BioAssay (Tox21)
